# Data as given in PubChem BioAssay (Tox21).
# Records with an inconclusive call do not appear. Unmarked numbers belong to inactive results. Active and inactive are the calls of the source. Unless noted, how the calls were made is not given here.
# Assay: qHTS assay to identify small molecule antagonists of the estrogen related receptor signaling pathway with the pleiotropic PPARgamma coactivator (PGC) from Tox21 10K library - cell viability counter screen (AID 1224840; active means well fitted cell-killing curve with a large enough effect in the repeat runs, not every such curve was filed as active; further: nearly all actives have a fitted effect of over 40% in size)
# Conditions: PGC/ERR reporter cells viability, CellTiter-Fluor, 17.5 h; series mostly up to 92.4 µM; viability change, negative = cytotoxic: at the top concentration
# In short: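 Step one, plate 2,000 PGC/ERR cells per well; step two, incubate 6 h at 37 C/5% CO2; step three, pin-transfer compounds; step four, incubate 17.5 h; step five, add CellTiter-Fluor and read fluorescence after 30 min.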
# On the % scale 0 is the no-effect control and ±100 the full control effect.
row,Structure (SMILES),"viability change, negative = cytotoxic [%]"
1,O=C(O)C(F)(F)C(F)(F)C(F)(F)C(F)(F)C(F)(F)F,4.91
2,C=CCc1ccc(OC(=O)Cc2ccccc2)c(OC)c1,5.91
3,C[C@H]1O[C@H](OC2[C@@H](O)[C@@H](O)C(O)[C@H](O)[C@H]2O)[C@@H](N)C[C@@H]1N=C(N)C(=O)O (stereo not given in full),0.634

# Assay: qHTS assay to identify small molecule antagonists of the estrogen related receptor signaling pathway with the pleiotropic PPARgamma coactivator (PGC) from Tox21 10K library (AID 1224841); further: actives are mostly falling curves and most rising ones were filed inactive; nearly all actives have a fitted effect of over 50% in size
# Conditions: PGC/ERR reporter cell line, ONE-Glo luciferase, 18 h; series mostly up to 92.4 µM; activity, negative = inhibition: at the top concentration
# In short: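 Antagonism in this quantitative HTS is taken from loss of luciferase signal in PGC/ERR cells. Cells (2,000/well) are treated with compounds in DMSO after a 6 h settling period and read by One-Glo luminescence after 18 h.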
Structure (SMILES),"activity, negative = inhibition",Potency
Clc1ccccc1,5.3%,
C[C@H](N)[C@H](O)c1ccc(O)c(O)c1,49% [at 42.5 µM],
CCOC(C(=O)OCCN(C)C)(c1ccccc1)c1ccccc1,4.34% [at 42.5 µM],
O=C=NC1CCCCC1,21.7%,
CCCCCCCCCCCCN(C)C,-7.59%,
CCOP(=S)(OCC)Oc1ccc(S(C)=O)cc1 (stereo not given),11%,
COc1ccc(C(O)(c2cncnc2)C2CC2)cc1 (stereo not given),5.24%,
Nc1cc(Cl)cc(C(=O)O)c1Cl,,inactive
CC1(C)CC(=O)CC(C)(C)N1[O],2.27%,
CC(C)(C)OOC(C)(C)CCC(C)(C)OOC(C)(C)C,11.1%,
ClCc1ccccc1Cl,13.4%,
O=S(=O)(c1ccccc1)c1ccccc1,-2.07%,
